# Source: PubChem BioAssay (National Center for Advancing Translational Sciences (NCATS))
# Shown is part of a subset that was picked to be rich in hits.
# KDM5B inh – blocks human KDM5B histone demethylase activity. Q9UGL1. KDM5B demethylase, FDH-coupled NADH fluorescence (FDH is formaldehyde dehydrogenase). Potency, µM (highest dose often 57.7 µM), hits mostly inhibitors. 220,000 compounds, 2.6% hits; active = well fitted inhibition curve with a large enough effect; also: 0% is about no effect; nearly all actives have a fitted effect of over 70% in size
#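 Inhibition is measured as reduced NADH fluorescence generation from FDH coupling to formaldehyde release. Truncated KDM5BΔAP at 200 nM final acts on H3K4me3 peptide (12.5 µM in substrate mix) in pH 7.5 HEPES buffer with Tween-20, 30 min, room temperature.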
# An asterisk follows results filed as active; i = inactive; ! = not confirmed by another sample. Potency is read from the fitted curve at half-maximal effect.
SMILES,KDM5B inh
CCc1cccc(NC(=O)CCC2CCCCC2)c1,i
CC1=C[C@@H](CNC(=O)c2ccccn2)[C@H](C(C)C)C[C@H]1CC(=O)N1CCCC1,i
COc1ccc(Cl)cc1C(=O)N1CCc2nc3cc(-c4ccccc4)[nH]n3c(=O)c2C1,25µM*
COc1ccc(C2(c3ccc(OC)cc3)C=Cc3c(c(O)cc4ccccc34)O2)cc1,i
CCCCCCCCCCOC(=O)Nc1ccc(C)cc1,i
CN(C)CCN(C)C(=O)c1ccc2c(c1)NC(C)(COc1ccccc1)CO2 (stereo not given),i
COc1cc(OC)c(-c2c(-c3ccccc3)ncn2CCF)cc1OC,25µM*
CC(C)C(=O)Nc1ccc(CNC(=O)C2CCC(C(C)(C)C)CC2)cc1 (stereo not given),i
COc1cccc(-c2cc3c(ccn3C)c(C(=O)NCCc3cnc[nH]3)n2)c1OC,40µM*
COc1cccc(CNC(=O)c2ccc(-c3ccc(N4CCSCC4)nc3)cc2)c1,i
O=C1NCCCCCN(C(=O)Cc2cccc(F)c2)[C@H]2CCC[C@@H]12,i
Cc1ncc2n1C(=O)N(C1CCN(Cc3ccc(C(F)(F)F)cc3)CC1)C2,i
Cc1noc2c(Nc3ccncc3)cc(-c3ccc(F)cc3)nc12,28µM*
NC(=O)c1cccc(NC(=O)c2cccc3ncccc23)c1,i
CN(C)C[C@@H]1CN(c2ccncn2)C[C@H]1NC(=O)c1ccc(Cl)s1,i
CN(Cc1ccsc1)C(=O)c1cccc(C(=O)N(C)Cc2ccsc2)n1,i
CC1(C(=O)NCc2ccncc2)CCCc2cnc(Nc3ccccc3F)nc21 (stereo not given),i
O=C1CCCCC(CNC(=O)c2ccccc2F)N1 (stereo not given),i
CCc1ccc(-c2nc(C3CC(=O)N(c4ccc(C)cc4)C3)no2)cc1 (stereo not given),i
O=C(Nc1nnc(C2CC2)s1)C(Oc1ccccc1)c1ccccc1 (stereo not given),i
FC(F)(F)c1ccc(/C=N/Nc2ccccc2Cl)cc1,i
COCCN1CCC2(CCC1=O)CCN(C(=O)c1ccc(Cc3c(C)noc3C)o1)CC2,i
O=c1c2nccnc2nc(SCc2cccc(F)c2)n1Cc1ccc2c(c1)OCO2,i
O=C(O)c1ccc2c(c1)CC(=O)N2Cc1ccc(F)cc1,i
CC(=O)c1cc(C)cc(C(C)=O)c1O,i
SMILES,KDM5B inh
CC(=O)N[C@@H]1C=C[C@@H](c2c(C)nn(-c3ccc(C(F)(F)F)cc3)c2C)C1,i
O=C(Nc1ccccc1F)c1nc2ccccc2nc1N1CCCC1,i
O=C(NC1CCCCCC1)c1cc2n(n1)CC(c1ccc(Cl)cc1)OC2 (stereo not given),i
CCn1nc(C(=O)Nc2ccc(OCC(=O)N(C)C)cc2)c2ccccc2c1=O,i
O=C(NCc1cccc(Cl)c1)c1ccc2ccccc2n1,i
CCn1nnc(NCc2ccc(Cl)cc2Cl)n1,i
O=C(CN1CCN(Cc2cccc(Cl)c2)C1=O)NCc1ccc(F)cc1,i
O=C(NCCN1CCC(Cc2ccccc2)CC1)C1CCN(c2nc3cccnc3s2)CC1,i
O=C(NCc1ccc(OC(F)F)cc1)C1CCN(S(=O)(=O)c2cccnc2)CC1,i
O=C(O)C/C(=C/c1ccc(Cl)s1)c1nc2ccccc2o1,i
COc1cccc2c(C)nc(Nc3nc(C)c(Cc4ccc(Cl)cc4)c(=O)[nH]3)nc12,i
Cc1cc(Cl)c2ccc(C)c(C)c2n1,i
c1ccc(-c2cc3c(cn2)NCCN(CC2CC2)C3)cc1,35µM*
O=C(CSCCN1CCCC1)N1CCC(n2cnnc2)CC1,i
Cc1cccc(C)c1NC(=O)c1cc2cc(Br)ccc2oc1=O,i
COc1ccc(Cc2nc3nccc(-c4cccnc4)n3n2)cc1,i
O=C(Cn1nc(-c2ccc(F)cc2)ccc1=O)NCc1cccnc1,i
O=C(NCc1cccnc1)c1nc(-c2cccc(C(F)(F)F)c2)c2cnccn12,28µM*
CN(Cc1ccc(C(F)(F)F)cc1)Cc1cccc(C(F)(F)F)c1,i
Cc1cc(=O)n2[nH]c(NC(=O)c3ccccc3F)nc2n1,i
Cc1oc(-c2nc(C#N)c(N(C)C)o2)cc1S(=O)(=O)N(C)c1ccccc1,i
Cc1nn(Cc2cc(C(=O)O)c3ccccc3n2)c(C)c1Br,i
O=C1NCCN2CC3(CCN(C(=O)Nc4ccc5c(c4)OCCO5)CC3)CC12 (stereo not given),25µM*
